# This is a sample that favours compounds with a hit; in the whole collection about 3% have one here.
# esBAF inh: inhibitors of esBAF chromatin remodeling in mouse ES cells; Bmi1-luciferase knock-in reporter, 24 h; 100% = twice the neutral-well signal; reporter increase, % at 12.5 µM; hit rate 2% among 350,000; in the data active = activation above about 40%; inconclusive = no clear call, values can overlap the other calls;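 note: 0% = median of the plate's neutral control wells and 100% = double that signal; a rise in the Bmi1 reporter signal indicates esBAF inhibition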
# Vif inh: blocks HIV Vif function; hit rate 0.35% among 340,000; AID 602346; HEK293T cells, Vif self-association by quenched fluorescence, imaging, 24 h; inhibition, % at 7.49 µM; in the data active = inhibition above about 50%, passing the limit was not always enough; inconclusive = no clear call, values can overlap the other calls; inactive = below about 31%
# Wnt bcat act: activators of Wnt/beta-catenin signaling. hit rate 1.2% among 300,000. AID 743398. activation, % at 9.35 µM. Wnt/beta-catenin reporter cell assay, activator, plate reader; in the data active = activation above about 30%, passing the limit was not always enough; inconclusive = no clear call, values can overlap the other calls;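 note: 0% = neutral control wells and 100% = positive control wells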
# PfHsp90 yeast 2: growth inhibition of yeast expressing Plasmodium Hsp90. S. cerevisiae expressing PfHsp90, BacTiter-Glo ATP, 48 h; yeast lacking PDR1 and PDR3 efflux regulators. inhibition, % at 9.4 µM. hit rate 0.32% among 310,000;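 active = every replicate shows inhibition above about 80%, whatever the replicate mean, limit read from the data; inconclusive = mean inhibition reaches the set limit but some replicate falls short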;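 note: 0% = DMSO neutral controls and 100% = 20 µM radicicol positive controls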
# N-glyco inh: blocks N-linked glycosylation in D54 reporter cells. D54 ERlucT glycosylation luciferase reporter, 24 h; percent of 100 nM tunicamycin response. reporter increase, % at 12.5 µM. hit rate 0.23% among 360,000. AID 588692;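 active = mean luciferase reporter signal, scaled so untreated is 0 and the glycosylation-blocking control 100, at or above a set limit in every replicate; inconclusive = mean reaches the limit but not every replicate does; inactive = mean below the limit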;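 note: luciferase carries N-glycosylation sites so blocking glycosylation raises the light; 0% = median of neutral control wells and 100% = median of 100 nM tunicamycin wells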
# MITF act: MITF TRPM1 promoter activation in melanoma cells. SK-MEL-5 TRPM1-promoter luciferase, 24 h; % of positive control, neutral wells = 0. activation, % at 12.5 µM. hit rate 0.75% among 300,000;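 active = mean activation of at least 80% with every replicate also reaching 80%; inconclusive = mean reaches 80% but some replicate falls short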;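 note: 0% = neutral control wells and 100% = parthenolide positive control wells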
# Active calls of the source: *; ? = inconclusive; / = no result given; ! = a repeat was not active.
SMILES,esBAF inh,Vif inh,Wnt bcat act,PfHsp90 yeast 2,N-glyco inh,MITF act
O=C(CSc1ncnc2sccc12)N1CCCCC1,72.2*,8.7,9.5,/,-4.9,72.9
CC1Cc2ccccc2N1C(=O)CSc1ncc(-c2ccc(F)cc2)n1C (stereo not given),11.6,0.2,58.9*,7.5,-2.8,41.7
COc1ccc(CC(=O)Nc2nc3ccccc3[nH]2)cc1,/,-1.7,5.2,-18.3,-1.1,7.9
Cc1ccccc1OCC(=O)Nc1sc2c(c1C#N)CCC2,47.3*,10.6,-0.6,-11.1,-5.7,36.3
CC(C)(C)C(=O)c1sc(Nc2ccccc2)nc1N,56.9*,-2.7,0.0,-114.1,1.5,122.0*
Cc1nn(Cc2c(Cl)cccc2Cl)c(C)c1NC(=O)c1cc(C(C)C)on1,8.4,-1.2,-15.2,-4.0,63.7*,-0.9
COc1ccc2c(ccc[n+]2[O-])c1,1.8,0.8,-2.5,/,3.4,-2.0
Cc1cccc(NC(=O)c2cnn3ccccc23)c1C,41.9*,22.4,-0.9,20.5,19.4,?
Cc1cc(-c2nnc(CCC(=O)N(CC3CC3)CC3CCCO3)o2)no1 (stereo not given),/,33.3,-0.9,6.4,2.5,-7.8
COC(=O)c1ccccc1NC(=O)COC(=O)[C@H](C)NC(N)=O,25.6,4.9,1.8,11.5,0.1,-7.2
O=C(Nc1ccc(Cl)c([N+](=O)[O-])c1)c1ccc2c(c1)OCCO2,86.1*,-2.8,15.5,-3.0,-7.1,95.5*
CN1C(=O)c2cc(NC(=O)c3cccs3)ccc2OC[C@H]2O[C@H](CC(=O)N3CCOCC3)CC[C@@H]21,1.9,/,/,/,/,/
Cc1nc(Nc2ccc(C(=O)O)cc2)sc1-c1ccccc1,/,-8.1,1.3,-40.6,-15.5,-35.0
CCOC(=O)N1CCN(C(=O)CN(Cc2ccc(Cl)cc2)S(=O)(=O)c2ccccc2)CC1,3.9,-5.6,-5.9,12.1,-1.3,0.3
CSc1nncc(/C(C)=N\Nc2ccccc2)n1,/,/,/,6.5,1.2,-2.9
COc1cc(C2c3[nH]c4ccccc4c3CC3COC(=O)N32)cc(OC)c1O (stereo not given),/,5.6,-6.7,16.6,35.9*,/
COc1cc2sc3ccc(-c4ccc(N(C)C)nc4)cc3c(=O)c2cc1OC,/,/,43.6*,/,/,/
N/C(=N\OC(=O)COc1ccc(Cl)cc1)c1cccnc1,/,-1.8,4.7,-9.6,1.7,0.9
COc1cccc(-c2c(NC(=O)c3ccco3)oc3ccc(Cl)cc3c2=O)c1,-1.0,3.8,-1.4,0.2,-1.2,-4.3
CN(Cc1ccccc1)S(=O)(=O)c1ccc(Cl)c(C(=O)NCCCN2CCCC2=O)c1,-3.2,-1.7,-2.1,-9.0,1.2,-31.4
CO[C@H]1CN(C)C(=O)c2cc(NC(=O)NC(C)C)ccc2OC[C@H](C)N(CCC(F)(F)F)C[C@H]1C,-8.0,/,/,/,/,/
O=C(COC(=O)c1ccc(O)cc1O)Nc1ccc2c(c1)OCCO2,82.8*,-7.8,-2.8,-8.3,1.2,91.6*
Cc1ccccc1-n1nc(C(=O)O)cc1-c1ccccc1,0.4,-13.0,/,/,1.8,-7.3
CO[C@@H]1CN(C)C(=O)c2cc(NC(=O)Nc3cc(Cl)cc(Cl)c3)ccc2OC[C@H](C)NC[C@H]1C,-8.6,/,/,/,/,/
CC(C)CN1CC(=O)N2C(c3ccccc3)c3[nH]c4ccccc4c3C[C@H]2C1=O (stereo not given in full),-2.8,-0.3,-0.1,-29.3,0.2,-14.7
SMILES,esBAF inh,Vif inh,Wnt bcat act,PfHsp90 yeast 2,N-glyco inh,MITF act
Cc1ccc2nc(-c3cccc(S(=O)(=O)N4CCCC4)c3)cn2c1,64.2*,-3.5,12.7,-23.5,-0.6,29.1
N#C/C(=C\c1cccs1)C(=O)Nc1nccs1,119.2*,-26.0,56.0*,-135.1,1.0,?
O=C(CSc1ncnc2ccccc12)N1CCNC1=O,41.8*,-3.0,14.2,1.6,-2.3,24.9
O=Cc1ccc(N2CCCC2)c([N+](=O)[O-])c1,-0.7,-9.0,-0.8,20.5,0.6,-3.2
CCOc1ccc(-c2ccc(SCc3ccccn3)nn2)cc1,/,-1.6,-0.4,20.4,-4.8,52.3
Cc1cc(C)c(C#N)c(SCc2ccccc2[N+](=O)[O-])n1,1.3,-4.2,-2.5,-8.1,-2.8,-5.5
CCOC(=O)c1sc(NC(=O)Nc2ccc(Cl)cc2)nc1C,61.3*,-4.8,39.3*,/,-4.7,/
CCOC(=O)c1cnc(-c2ccccc2)nc1N(C)C,74.6*,-4.3,/,-0.1,-0.2,30.9
CCCCn1cnc2cc(NCc3cccc(OC)c3O)ccc21,27.4,12.7,3.0,/,-2.6,21.3
NC(=O)C1CCN(c2nc(-c3ccc4c(c3)OCCO4)cs2)CC1,/,/,-1.1,/,/,/
COc1ccc(C(=O)OCCc2cc3ccccc3c(=O)o2)cc1,19.0,-6.8,-2.0,-13.9,-2.7,59.8
CCc1nnc(NC(=O)CSc2ccc(-c3ccc(-n4cccn4)cc3)nn2)s1,/,?,28.4,/,-2.6,81.7*
COC(=O)C1(c2ccccc2)NC(c2cccs2)C2C(=O)N(C)C(=O)C21 (stereo not given),-4.2,4.5,-3.8,47.8,3.1,15.6
CCn1c(/C=C/c2c[nH]c3ccccc23)nc2ccccc2c1=O,/,1.0,8.9,-5.1,-7.4,113.6*
CCCCCCNC(=O)CC(NS(=O)(=O)c1ccc(NC(C)=O)cc1)C(C)C (stereo not given),/,-1.3,/,30.2,-1.6,-30.2
O=C(Nc1ccc(Cl)cc1)c1csc([C@@H]2O[C@H](CO)[C@@H](O)[C@H]2O)n1,45.1*,18.5,2.0,/,0.1,/
COC(=O)c1cc(NC(=O)c2cccs2)ccc1N1CCOCC1,/,8.1,-2.5,/,3.1,3.4
CC1(C)OC2OC(COC(=O)c3ccccc3)C3OC(C)(C)OC3C2O1 (stereo not given),/,7.8,4.3,-31.8,2.1,1.9
O=C1COc2ccc(OCc3ccc(F)cc3)cc21,22.0,-12.2,/,14.7,-3.8,90.5*
CO[C@H]1CN(C)C(=O)c2cc(NC(=O)Nc3ccc4c(c3)OCO4)ccc2OC[C@H](C)NC[C@@H]1C,54.8*,/,/,/,/,/
O=C(NCC1CCCO1)C1CCN(C2CCN(Cc3cccs3)CC2)CC1 (stereo not given),-4.6,-2.3,-0.5,-33.1,-0.7,-5.2

# Source: PubChem (Broad Institute)
